Assay results published in PubChem BioAssay (EPA / NIEHS).
Activity calls are given as the source filed them. How the source made its calls: active means hit-call score of the fitted dose curve at least 0.9, where 1 is the maximum; inactive means score below 0.9.

Assays:
[1] = read-out: Tissue plasminogen activator (tPA), PLAT (gene 5327); experiment: BSK_BE3C_tPA: BioMAP Diversity Plus: BE3C Assay for Tissue plasminogen activator (tPA) Biomarker Activity (AID 2283041); settings: primary human bronchial epithelial cells; actives raise or lower the signal;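 further: tPA level quantified by ELISA one day after compound addition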
Procedure, shortened: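 ELISA read-out of tPA on human primary bronchial epithelial cells, 24 h post-dosing; bidirectional fit vs DMSO negative control/baseline.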

[2] = read-out: Interleukin-8 (IL8), CXCL8 (gene 3576); experiment: BSK_CASM3C_IL8: BioMAP Diversity Plus: CASM3C Assay for Interleukin-8 (IL8) Biomarker Activity (AID 2283042); settings: primary human coronary artery smooth muscle cells; actives raise or lower the signal;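 further: IL-8 protein level quantified by ELISA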
[3] = read-out: Human Leukocyte Antigen - DR isotype (HLADR), HLA-DRA (gene 3122); experiment: BSK_CASM3C_HLADR: BioMAP Diversity Plus: CASM3C Assay for Human Leukocyte Antigen - DR isotype (HLADR) Biomarker Activity (AID 2283043); settings: primary human coronary artery smooth muscle cells; actives raise or lower the signal;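 further: cell-surface HLA-DR protein level quantified by ELISA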
[4] = read-out: Macrophage colony-stimulating factor (MCSF), CSF1 (gene 1435); experiment: BSK_CASM3C_MCSF: BioMAP Diversity Plus: CASM3C Assay for Macrophage colony-stimulating factor (MCSF) Biomarker Activity (AID 2283044); settings: primary human coronary artery smooth muscle cells; actives raise or lower the signal;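 further: M-CSF protein amount quantified by ELISA after 24 h exposure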
[5] = read-out: Low-density lipoprotein receptor (LDLR), LDLR (gene 3949); experiment: BSK_CASM3C_LDLR: BioMAP Diversity Plus: CASM3C Assay for Low-density lipoprotein receptor (LDLR) Biomarker Activity (AID 2283045); settings: primary human coronary artery smooth muscle cells; actives raise or lower the signal;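 further: LDLR protein level on the cell surface quantified by ELISA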
[6] = read-out: Monocyte Chemoattractant Protein-1 (MCP1), CCL2 (gene 6347); experiment: BSK_CASM3C_MCP1: BioMAP Diversity Plus: CASM3C Assay for Monocyte Chemoattractant Protein-1 (MCP1) Biomarker Activity (AID 2283046); settings: primary human coronary artery smooth muscle cells; actives raise or lower the signal;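 further: MCP-1 level quantified by ELISA 24 h after dosing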
[7] = BSK_CASM3C_Proliferation: Cell Proliferation Assessment in the BioMAP Diversity Plus: CASM3C Assay (AID 2283047); settings: primary human coronary artery smooth muscle cells;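 further: sulforhodamine B total protein stain as relative cell number at 560 nm; sub-confluent cells exposed 48 h before staining; fitted both ways against DMSO so gain or loss of cell number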
[8] = read-out: Monokine induced gamma interferon (MIG), CXCL9 (gene 4283); experiment: BSK_CASM3C_MIG: BioMAP Diversity Plus: CASM3C Assay for Monokine induced gamma interferon (MIG) Biomarker Activity (AID 2283048); settings: primary human coronary artery smooth muscle cells; actives raise or lower the signal;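 further: MIG protein level measured by ELISA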
[9] = read-out: serum amyloid A (SAA), SAA1 (gene 6288); experiment: BSK_CASM3C_SAA: BioMAP Diversity Plus: CASM3C Assay for serum amyloid A (SAA) Biomarker Activity (AID 2283049); settings: primary human coronary artery smooth muscle cells; actives raise or lower the signal;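 further: SAA protein level quantified by ELISA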
[10] = BSK_CASM3C_SRB: Viability Assessment in the BioMAP Diversity Plus: CASM3C Assay (AID 2283050); settings: primary human coronary artery smooth muscle cells;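 further: total protein by SRB staining as cytotoxicity measure in parallel cultures; cells exposed to compound for 24 h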
[11] = read-out: Thrombomodulin, THBD (gene 7056); experiment: BSK_CASM3C_Thrombomodulin: BioMAP Diversity Plus: CASM3C Assay for Thrombomodulin Biomarker Activity (AID 2283051); settings: primary human coronary artery smooth muscle cells; actives raise or lower the signal;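 further: thrombomodulin protein level measured by ELISA 24 h after dosing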
[12] = read-out: Tissue Factor, F3 (gene 2152); experiment: BSK_CASM3C_TissueFactor: BioMAP Diversity Plus: CASM3C Assay for Tissue Factor Biomarker Activity (AID 2283052); settings: primary human coronary artery smooth muscle cells; actives raise or lower the signal;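 further: cell surface tissue factor protein level read by ELISA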
[13] = read-out: Interferon-gamma inducible Protein 10 (IP10), CXCL10 (gene 3627); experiment: BSK_hDFCGF_IP10: BioMAP Diversity Plus: hDFCGF Assay for Interferon-gamma inducible Protein 10 (IP10) Biomarker Activity (AID 2283053); settings: primary human foreskin fibroblasts; actives raise or lower the signal
Procedure, shortened: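 ELISA read-out of IP-10 (CXCL10) from primary human skin fibroblasts, 24 h after compound addition. Gain or loss of signal versus DMSO baseline, bidirectional curve fitting.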

[14] = read-out: Urokinase-type plasminogen activator receptor (uPAR), PLAUR (gene 5329); experiment: BSK_CASM3C_uPAR: BioMAP Diversity Plus: CASM3C Assay for Urokinase-type plasminogen activator receptor (uPAR) Biomarker Activity (AID 2283054); settings: primary human coronary artery smooth muscle cells; actives raise or lower the signal;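 further: cell-surface uPAR protein level quantified by ELISA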
[15] = read-out: Vascular cell adhesion molecule 1 (VCAM1), VCAM1 (gene 7412); experiment: BSK_CASM3C_VCAM1: BioMAP Diversity Plus: CASM3C Assay for Vascular cell adhesion molecule 1 (VCAM1) Biomarker Activity (AID 2283055); settings: primary human coronary artery smooth muscle cells; actives raise or lower the signal;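 further: VCAM-1 protein level quantified by ELISA on the cells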
[16] = read-out: Collagen III, COL3A1 (gene 1281); experiment: BSK_hDFCGF_CollagenIII: BioMAP Diversity Plus: hDFCGF Assay for Collagen III Biomarker Activity (AID 2283056); settings: primary human foreskin fibroblasts; actives raise or lower the signal
Procedure, shortened: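 Human foreskin primary fibroblasts were exposed to test chemicals for 24 h, after which collagen III was quantified by ELISA. Activity was fitted bidirectionally against DMSO as negative control and baseline.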

[17] = read-out: Epidermal growth factor receptor (EGFR), EGFR (gene 1956); experiment: BSK_hDFCGF_EGFR: BioMAP Diversity Plus: hDFCGF Assay for Epidermal growth factor receptor (EGFR) Biomarker Activity (AID 2283057); settings: primary human foreskin fibroblasts; actives raise or lower the signal
Procedure, shortened: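 ELISA readout of EGFR on human dermal fibroblasts (primary foreskin cells), 24 h post-dosing; bidirectional curve fit vs DMSO baseline, gain or loss of signal scored.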

[18] = read-out: Interleukin-8 (IL8), CXCL8 (gene 3576); experiment: BSK_hDFCGF_IL8: BioMAP Diversity Plus: hDFCGF Assay for Interleukin-8 (IL8) Biomarker Activity (AID 2283058); settings: primary human foreskin fibroblasts; actives raise or lower the signal
Procedure, shortened: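 hDFCGF human dermal fibroblasts; 24 h chemical exposure; IL-8 by ELISA; bidirectional curve fit vs DMSO baseline; gain or loss of signal scored.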

[19] = BSK_hDFCGF_Proliferation: Cell Proliferation Assessment in the BioMAP Diversity Plus: hDFCGF Assay (AID 2283059); settings: primary human foreskin fibroblasts;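 further: curves fitted for both rise and fall of signal versus DMSO baseline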
Procedure, shortened: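 Total protein read at 560 nm after 0.1% SRB staining of TCA-fixed human skin fibroblasts, […]. Activity is fitted in both directions relative to DMSO as baseline.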

[20] = read-out: Macrophage colony-stimulating factor (MCSF), CSF1 (gene 1435); experiment: BSK_hDFCGF_MCSF: BioMAP Diversity Plus: hDFCGF Assay for Macrophage colony-stimulating factor (MCSF) Biomarker Activity (AID 2283060); settings: primary human foreskin fibroblasts; actives raise or lower the signal
Procedure, shortened: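 Human foreskin primary fibroblasts were treated with test chemical for 24 h, and M-CSF was then measured by ELISA. Data were fitted bidirectionally against DMSO as the negative control and activity baseline.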

Measured: AC50

C[C@]12CCC(=O)C=C1CC[C@@H]1[C@@H]2CC[C@]2(C)C(=O)CC[C@@H]12
active: [5] 4.9 µM | [19] 13.2 µM
not listed: [20]
inactive: all other assays above

C=CC(N)=O
active: [6] 0.887 µM
inactive: all other assays above

O=C(NC(=O)c1cc(F)c(F)cc1Cl)Nc1cc(F)ccc1N1CCC(C(=O)O)CC1
inactive: all assays above

C=CC(=O)NCNC(=O)C=C
inactive: all assays above

C[C@]12CCC(=O)C=C1CC[C@@H]1[C@@H]2CC[C@@]2(C)[C@H]1CC[C@]2(C)O
inactive: all assays above
